Screens deposited in PubChem by National Center for Advancing Translational Sciences (NCATS).
PI5P4Ka inh = PI5P4K alpha (human) kinase inhibition. P48426. PI5P4Kalpha enzyme, ADP-Glo luminescence, 60 min; hits give low values. max response, %. actives 1.2% (n = 330,000). AID 652105; active = max response of -50% or lower; inconclusive = between -30% and -50%; inactive = -30% or higher; note: value at the top dose of about 77 µM; % is set by controls: 0 for no effect and ±100 for the full control effect
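ADP-Glo luminescence end-point read after a 60 min room-temperature kinase reaction of PI5P4Kalpha plus substrate, initiated with ATP at 5 microM final. Buffer: 0.038 M HEPES pH 7.4, EGTA, 0.1% CHAPS, 5% DMSO.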
HP1b chromo inh = HP1-beta chromodomain-methylated histone interaction inhibition. AlphaScreen HP1-beta / biotin-H3K9me3 peptide binding. Potency, µM (doses to about 114 µM), inactives show at the highest dose activity change, negative = inhibition, hits mostly inhibitors. P83916. actives 0.56% (n = 390,000); note: potency is the fitted concentration of half-maximal effect; nearly all actives have a fitted effect of over 70% in size
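HP1-beta protein (50 nM final) preincubated 30 min at room temperature with biotinylated H3(1-18)K9me3 peptide (50 nM) in PBS pH 7.4, 0.01% Tween-20, then compound added for 30 min. AlphaScreen streptavidin donor/nickel chelate acceptor beads (10 ug/mL final), 30 min dark, luminescence read.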
JMJD2A Tudor inh = inhibitors of human JMJD2A Tudor domain. Potency, µM (titrated, usually from 114 µM), for the others: at the top dose activity change, negative = inhibition, usual class: inhibitors. O75164. AlphaScreen JMJD2A-Tudor / H3K4me3 peptide binding. actives 4.4% (n = 390,000). AID 504339; note: potency is the fitted concentration of half-maximal effect; % is set by controls: 0 for no effect and ±100 for the full control effect; nearly all actives have a fitted effect of over 50% in size
G9a inh = inhibitors of human histone lysine methyltransferase G9a. Q96KQ7. G9a H3K9 monomethylation, AlphaScreen, 2 h. Potency, µM (top dose mostly 102 µM), for inactives: top-dose activity, negative = inhibition, actives largely listed as inhibitors. actives 8.8% (n = 350,000); note: potency is the fitted concentration of half-maximal effect; % is set by controls: 0 for no effect and ±100 for the full control effect; nearly all actives have a fitted effect of over 75% in size
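Quantitative HTS format: methyltransferase activity on a biotin-tagged H3K9 peptide is measured by AlphaScreen, using a rabbit anti-monomethyl-H3K9 antibody with streptavidin donor and anti-IgG acceptor beads. Final levels are 20 nM enzyme, 500 nM peptide, 20 uM SAM; 2 h RT.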
BAZ2B inh = inhibitors of human BAZ2B bromodomain; AlphaScreen BAZ2B-H3K14Ac peptide displacement; Potency, µM (series often up to 114 µM), without a hit: at the highest dose activity change, negative = inhibition, hits mostly inhibitors; actives 4.4% (n = 360,000); AID 504333; note: potency is the fitted concentration of half-maximal effect; % is set by controls: 0 for no effect and ±100 for the full control effect; nearly all actives have a fitted effect of over 60% in size
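Inhibition is scored as reduced AlphaScreen emission. The BAZ2B/b-H3(5-23)K14Ac complex (50 nM each) in PBS pH 7.4, 0.01% Tween-20 meets compound (up to 110 uM) for 30 min at RT before bead addition.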
L3MBTL1 inh = L3MBTL1 (human) inhibition. Q9Y468. AlphaScreen L3MBTL1–H3K9me1 peptide binding. Potency, µM (titrated, usually from 57.1 µM), without a hit: top-dose activity, negative = inhibition, most hits filed as inhibitors. actives 0.66% (n = 230,000). AID 485360; note: potency is the fitted concentration of half-maximal effect; % is set by controls: 0 for no effect and ±100 for the full control effect; nearly all actives have a fitted effect of over 60% in size
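AlphaScreen proximity signal between nickel-chelate acceptor and streptavidin donor beads (final 10 ug/mL) reports binding of 50 nM L3MBTL1 to 75 nM biotin-H3 K9me1 peptide; complex incubated with compounds 30 min at room temperature; cefsulodin titration as control.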
Starred values were filed as active, the others as inactive; u = inconclusive; x = no result given; [ ] = dose if it differs, or a comment. Most compounds without a hit are left out; they make up all but 11% or so of the library. Unless noted, calls come from the whole dose curve; as a rule, active = well fitted inhibition curve with a large enough effect; inconclusive = small, poorly fitted or top-dose-only effect; inactive = no such curve, though single readings can be large or run the other way.

SMILES	PI5P4Ka inh	HP1b chromo inh	JMJD2A Tudor inh	G9a inh	BAZ2B inh	L3MBTL1 inh
O=C(O)c1cccnc1-c1ncccc1C(=O)O	1.3	-0.6%	u	56.2µM*	-38.9%	-1.1%
COc1ccc(CCNCC(O)c2ccccc2)cc1 (centres undefined)	3.5	-4.0%	5.01µM*	14.1µM*	56.2µM*	6.5%
O=[N+]([O-])/C(C(Cl)=C(Cl)Cl)=C(\Sc1ccccc1)N1CCCCC1	0.2	-9.8%	u	39.8µM*	u	-4.1%
CC(=O)OCC(NC(=O)C(COCc1ccccc1)NC(=O)OC(C)(C)C)C1OC(n2cc(F)c(=O)[nH]c2=O)C(OC(C)=O)C1OC(C)=O (centres undefined)	x	8.8%	-12.4%	x	x	x
O=c1/c(=C/c2ccc(O)cc2)sc2n1CCCN=2	-19.7	19.3%	-1.6%	u	5.5%	4.2%
Cc1ccc(C(=O)N/C(=C/c2ccco2)C(=O)N2CCCCCC2)cc1	1.8	-19.9%	-30.8%	70.8µM*	-7.6%	x
CCCN1CNc2c(c(=O)[nH]c(=S)n2CCc2ccc(C)cc2C)C1	x	33.1%	-13.6%	x	x	x
O=[S+]([O-])(c1ccc2c(c1)OCCO2)N1CCN([S+](=O)([O-])c2c(F)cc(Br)cc2F)CC1	x	x	-9.6%	x	x	x
Cc1nc(-c2ccccc2)sc1-c1ccc(SCC(=O)NCc2ccc(F)cc2)nn1	x	12.2%	-14.7%	-4.7%[59 µM]	-6.5%	x
Cc1cccc(NC(=O)c2sc3ncnc(N(C)C4CCCCC4)c3c2C)c1C	x	39.3%	-18.3%	2.7%[59 µM]	-1.2%	x
COc1cccc(-c2nnc(NC(=O)C(C)C)o2)c1	7.3	40.1%	u	8.91µM*	79.4µM*	-13.6%
CCC(=O)N1CCc2cc(S(=O)(=O)NCCC(=O)Nc3ccc(CC)cc3)ccc21	x	28.7%	-12.3%	-32.7%[59 µM]	x	x
COc1ccccc1CNC(=O)C(NS(=O)(=O)c1cccs1)C(C)C (centres undefined)	x	37.4%	-8.9%	-11.4%[59 µM]	0.5%	x
COc1ccc(/C=N/NC(=O)c2ccc3c(c2)OCO3)cc1	5.4	25.8%	-11.0%	79.4µM*	u	x
O=C(COc1ccccc1)Nn1cnc2ccccc21	x	30.7%	-14.6%	20µM*	u	-0.8%
CCN(CC)c1ccc(/C=N/NC(=S)NC)c(O)c1	3.6	u	44.7µM*	u	39.8µM*	x
C=CCn1c(CCCOc2ccc(Cl)cc2Cl)nnc1SCC(=O)Nc1nccs1	6.2	41.7%	-19.5%	39.8µM*	-16.8%	x
CCN(CC)CCN(C(=O)c1cc2ccccc2cc1OC)c1nc2ccc(OC)cc2s1	1.7	-5.6%	u	44.7µM*	u	x
CON(C)S(=O)(=O)c1cccc(C(=O)Nc2cccc(S(=O)(=O)NC3=NCCCCC3)c2)c1	5.2	32.7%	-12.7%	x	x	x
COc1cc(/C=C2/C(=O)N(c3cccc(Br)c3)N=C2C)cc(OC)c1O	6.8	28.2µM*	28.2µM*	10µM*	10µM*	x
O=C(NN1C(=O)/C(=C\c2ccc(O)c([N+](=O)[O-])c2)SC1=S)c1ccccc1Cl	-78.0*	-31.9%	56.2µM*	3.98µM*	39.8µM*	-0.1%
CCOc1ccc(-c2cc3c(=O)n(Cc4nc(-c5cccc(OC)c5OC)oc4C)ccn3n2)cc1Cl	x	17.1%	-9.9%	-0.7%[59 µM]	1.3%	x
Cc1[nH]c2ccc(C(=O)OC(C)C(=O)NC3(C#N)CCCCC3)cc2c1C (centres undefined)	0.5	4.0%	u	44.7µM*	50.1µM*	-5.1%
COc1ccc(C2=NO[C@@H]3[C@@H]4C[C@@H]([C@H]5C(=O)N(c6ccc7c(c6)OCO7)C(=O)[C@@H]45)[C@H]23)cc1OC	-0.8	20.6%	-9.7%	15.8%[59 µM]	4.0%	-7.0%
Cc1ccc(C2c3c(-c4cc(C)ccc4O)n[nH]c3C(=O)N2Cc2ccco2)cc1 (centres undefined)	x	-0.3%	u	28.2µM*	22.4µM*	x
SMILES	PI5P4Ka inh	HP1b chromo inh	JMJD2A Tudor inh	G9a inh	BAZ2B inh	L3MBTL1 inh
COC(=O)C1CCN(C(=O)CCC2CCCCC2)CC1	2.6	27.8%	-2.8%	7.08µM*	14.1%	x
O=C(CSCc1ccccc1Cl)N1CCN(c2ccc(F)cc2)CC1	x	19.9%	-25.1%	-20.9%[59 µM]	-12.7%	x
Cc1cn([C@H]2C[C@@H](N=[N+]=[N-])[C@@H](CO)O2)c(=O)[nH]c1=O	x	x	x	16.4%[12.7 µM]	x	x
COCc1nnc(NC(=O)c2ccc(S(=O)(=O)N(CC(C)C)CC(C)C)cc2)o1	3.9	56.8%	-15.8%	-26.6%	u	24.2%
COc1cc(OC)c(NC(=O)CCc2nc(C3=CCN(Cc4cccc(Cl)c4)CC3)no2)cc1Cl	x	15.9%[57 µM]	u	u	-27.8%	x
CN1CCSc2ccc(C(=O)NCc3ccccc3)cc21	-4.8	20.2%	-19.7%	39.8µM*	u	-5.7%
O=C1C=C(Nc2ccccc2)C(=O)c2ccccc21	-4.4	u	u	14.1µM*	7.94µM*	u
CN(c1ccccc1)S(=O)(=O)c1ccc(C(=O)Nc2nnc(C3CC3)o2)cc1	-2.3	12.4%	-23.8%	8.0%	u	11.7%
CC[C@H]1C(c2cccc(Cl)c2)=NN(c2ccccc2)[C@@H]1CO	x	x	x	27.0%	x	x
COc1ccc(CNC(=O)c2ccc3c(c2)N(Cc2ccccc2)CCS3)cc1	x	16.2%	-27.8%	u	-10.5%	x
CC(C)(C)c1ccc(NC(=O)COC(=O)c2ccc3ncsc3c2)cc1	5.8	-27.3%	-20.3%	-80.9%[12.7 µM]	3.0%	25.6%
COc1ccc(Oc2cc(NN3CCCCC3)c([N+](=O)[O-])cc2[N+](=O)[O-])cc1OC	12.7	-25.6%	u	u	u	-24.0%
Cc1ccc(S(=O)(=O)Oc2ccc(/C=C3/C(=N)N4C(=NC3=O)SN=C4S(C)(=O)=O)cc2)cc1	-58.8*	-6.9%[57 µM]	u	x	u	x
COc1cccc(-c2nc(NC(C)C)c3ccccc3n2)c1O	x	-22.5%	50.1µM*	u	u	-7.9%
O=C(CSc1ncccn1)Nc1ncc(C(F)(F)F)cc1Cl	-5.8	40.5%	5.5%	20µM*	-16.4%	-5.9%
Cc1c(C(=O)N(C)c2cccc(C(F)(F)F)c2)sc2nc3n(c(=O)c12)CCCCC3	x	82.9%	u	14.1µM*	31.6µM*	x
Cc1ccc(Nc2nc(C)cc(C)n2)c(C(=O)O)c1	x	-9.5%	-0.3%	8.91µM*	0.3%	x
